A selection: hits, their analogues and other compounds. The true share with any hit is near 2.3%.
Abeta yeast res = compounds reversing amyloid beta toxicity in yeast; yeast expressing A-beta42, growth rescue, OD600, 48 h; response scale: 0% DMSO, 100% iron-clioquinol control; Potency, µM (top dose mostly 46.1 µM), hits mostly activators; hit rate 0.063% among 410,000; AID 1347071; further: potency means the concentration at half of the fitted maximal effect; nearly all actives have a fitted effect of over 55% in size
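Growth rescue measured by 600 nm absorbance after 48 h yeast culture at 30 C with compound. Values normalized between DMSO and an equimolar ferric chloride plus clioquinol control.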
Mm-Cpn inhibitor = blocks the Methanococcus maripaludis chaperonin Mm-Cpn; purified Mm-Cpn ATPase, ADP Transcreener TR-FRET; AID 504842; Potency, µM (top dose mostly 76.9 µM), inactives show top-dose activity, negative = inhibition, hits mostly inhibitors; hit rate 0.031% among 330,000; further: potency means the concentration at half of the fitted maximal effect; on the % scale 0 is the no-effect control and ±100 the full control effect; nearly all actives have a fitted effect of over 80% in size
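TR-FRET (320 nm excitation; 590 and 665 nm emission) reports ADP made from 10 uM ATP by 25 nM enzyme; compounds were preincubated 10 min, reaction run 30 min, both at 37°C.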
TDP43 rescue = inhibitors of TDP-43 toxicity in yeast; hit rate 1.8% among 410,000; AID 652104; TDP-43 expressing yeast growth rescue, BacTiter-Glo, 24 h; Potency, µM (top dose mostly 46.1 µM), without a hit: top-dose growth rescue (activation), most hits filed as activators; further: potency means the concentration at half of the fitted maximal effect; % of control where 0% means no effect; nearly all actives have a fitted effect of over 50% in size
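Yeast expressing TDP-43 (pregrown in raffinose, seeded at OD600=0.02 in galactose medium) exposed to compounds 24 hr at 30 deg C. Growth read by BacTiter-Glo luminescence; rescue of toxicity appears as increased signal.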
CCT chaperon mod = cytosolic chaperonin activity modulation | purified chaperonin ATPase assay, HTRF ADP detection, 30 min | activity change, % (test concentration not listed), hits read low | hit rate 0.3% among 360,000; in the data active means activity change below about -30%; further: on the % scale 0 is the no-effect control and ±100 the full control effect
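We incubate TRiC, 40 or 20 nM final, with library compounds at 76 uM and 10 uM ATP for 30 min at 37 °C. ADP formed is detected with Transcreener HTRF reagents after 30 min at room temperature.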
FUS suppressor = suppressors of FUS proteinopathy in yeast; AID 1347120; hit rate 0.24% among 390,000; Potency, µM (series often up to 76.6 µM), actives largely listed as activators; S. cerevisiae FUS-expressing, growth rescue, OD600, 24 h;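 further: potency means the concentration at half of the fitted maximal effect; plate controls were DMSO vehicle for no effect and reference control for full effect; nearly all actives have a fitted effect of over 55% in size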
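Yeast FUS proteinopathy model; galactose-induced FUS (2%), starting OD 0.005. Cpds in dilution series, 24hr, 30C, 99% humidity. Abs 600 nm growth. Pos ctrl CP55940 (top 92uM final); neg ctrl DMSO.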
aSyn yeast inh = rescues yeast growth from alpha-synuclein toxicity; Potency, µM (doses to about 46.1 µM), for the others: top-dose growth rescue (activation), hits mostly activators; AID 652106; hit rate 0.14% among 370,000; Yeast expressing alpha-synuclein, growth rescue, BacTiter-Glo, 24 h; further: potency means the concentration at half of the fitted maximal effect; % of control where 0% means no effect; nearly all actives have a fitted effect of over 65% in size
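Screening used galactose-induced yeast with toxic alpha-synuclein levels, exposed to compound for 24 hr at 30 deg C. Cell growth, read with BacTiter-Glo luminescence, gave the measured signal.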
* = called active by the depositor; [ ] = another dose, or the depositor's remark. Unless noted, the call rests on the fitted dose curve; in most records, active means well fitted curve in the direction sought with a large enough effect; inconclusive means small, poorly fitted or top-dose-only effect, or another doubt; inactive means no such curve, though single readings can be large; an effect the other way counts as inactive or inconclusive.

What do the screens show for `O=C(C1CCCN(S(=O)(=O)c2ccccc2[N+](=O)[O-])C1)N1CCN(Cc2ccccc2)CC1` (stereo not given)?
FUS suppressor: inactive

What do the screens show for `C(=C\c1nc2ccccc2o1)/c1ccc2c(c1)OCO2`?
aSyn yeast inh: -16%

Results for COc1ccc(C(O)c2nc(-c3cccc(C(C)C)c3)cs2)cc1 (stereo not given) ?
Abeta yeast res: inactive; TDP43 rescue: 35µM*; CCT chaperon mod: 0; FUS suppressor: inactive; aSyn yeast inh: 0%

Results for N#Cc1c(-c2ccncc2)cc(-c2ccc(F)cc2)nc1N ?
Abeta yeast res: 5.6µM*; Mm-Cpn inhibitor: 0%; TDP43 rescue: 6%; CCT chaperon mod: 0; FUS suppressor: inactive; aSyn yeast inh: 1%

Results for CCOC(=O)C1=C(C)NC(C)=C(C(=O)OC)C1c1cccc([N+](=O)[O-])c1 (stereo not given) ?
Abeta yeast res: inactive; Mm-Cpn inhibitor: 1%[15.4 µM]; TDP43 rescue: 35µM*; CCT chaperon mod: 0; FUS suppressor: inactive; aSyn yeast inh: 20%

Results for CCNc1nc(NCC)nc(N(C#N)CCOc2ccccc2)n1 ?
Abeta yeast res: inactive; Mm-Cpn inhibitor: 0%; TDP43 rescue: 8%; CCT chaperon mod: 1; FUS suppressor: inactive; aSyn yeast inh: -5%

How did CCCCCCCC(=O)NNC(=O)c1ccc([N+](=O)[O-])cc1 do in these assays?
Abeta yeast res: inactive; Mm-Cpn inhibitor: 0%; TDP43 rescue: 7%; CCT chaperon mod: 1; FUS suppressor: inactive; aSyn yeast inh: 2%

How did COC(=O)C[C@@H]1CC[C@@H]2[C@@H](COc3ccc(NC(=O)Nc4ccc(F)cc4)cc3C(=O)N2C)O1 do in these assays?
FUS suppressor: inactive

How did Fc1ccc(Nc2ncnc3c2nc2n3CCCCC2)c(F)c1 do in these assays?
Abeta yeast res: inactive; TDP43 rescue: 11µM*; FUS suppressor: inactive

What do the screens show for `CCOc1ccc(NC(=O)C2Cc3ccccc3N2C(=O)c2ccccc2)cc1` (stereo not given)?
Abeta yeast res: inactive; TDP43 rescue: 26%; FUS suppressor: inactive

How did O=C(COC(=O)C12CC3CC(CC(Br)(C3)C1)C2)NCc1ccco1 do in these assays?
aSyn yeast inh: -5%

What do the screens show for `O=C(Nc1nc2ncccn2c1-c1ccccc1)c1ccccc1`?
FUS suppressor: inactive

What do the screens show for `COc1ccc(C)cc1NS(=O)(=O)c1ccc2c3c(cccc13)C(=O)N2`?
Abeta yeast res: inactive; TDP43 rescue: 13%; FUS suppressor: inactive

How did Nc1c(Cl)cnc(C(Cl)(Cl)Cl)c1Cl do in these assays?
Abeta yeast res: inactive; Mm-Cpn inhibitor: 1%; TDP43 rescue: 13µM*; CCT chaperon mod: 2; FUS suppressor: inactive; aSyn yeast inh: 0%

Results for Fc1ccc(C(NCCc2ccc(Cl)cc2)c2nnc(-c3ccccc3Cl)o2)cc1 (stereo not given) ?
Abeta yeast res: inactive; TDP43 rescue: 32µM*; FUS suppressor: inactive

How did CCOC(=O)c1c(C)sc2c1N(C(=O)CCl)c1cc(Cl)ccc1S2 do in these assays?
Abeta yeast res: inactive; Mm-Cpn inhibitor: -7%; TDP43 rescue: 20µM*; CCT chaperon mod: 2; aSyn yeast inh: 2%

Results for Cc1cccc(N2CCN(C(=O)c3oc(=O)c4ccccc4c3-c3ccccc3)CC2C)c1 (stereo not given) ?
Abeta yeast res: inactive; TDP43 rescue: 13µM*; FUS suppressor: inconclusive
